These results are taken from PubChem BioAssay (Tox21).

Each structure is given as a SMILES string. Several values for one entry are separate records, joined by “and”; a condition that tells them apart may be missing. Equal entries are not always repeated. Results filed as inconclusive are left out. A structure can be active in one record and inactive in another. Activity calls are given as the source filed them. Calls follow the shape of the dose curve; as a rule, active = well fitted curve in the direction sought with a large enough effect in the repeat runs; inconclusive = weak or mixed curves; inactive = no such curve, though single readings can be large; an effect the other way counts as inactive or inconclusive.

Experiment [1] in a line: qHTS RealTime-Glo MT Cell Viability Assay in HepG2 cells - 40 hour (AID 1224870). Also: nearly all actives have a fitted effect of over 50% in size. An outline of the steps:
(§1)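 HepG2 cells (600/well) mixed with RealTime-Glo MT reagent, settled 5 h at 37 C/5% CO2 before compound addition. Nonlytic NanoLuc luminescence from viable-cell prosubstrate reduction read repeatedly during 40 h treatment at 37 C.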

A short description of experiment [2]: A CellTox Green Cytotoxicity Assay to monitor cytotoxicity in HEK293 cells - 40 hour (AID 1224871). Also: nearly all actives have a fitted effect of over 45% in size. Also: potency is read from the fitted curve at half-maximal effect. An outline of the steps: (§2)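 Each value comes from one timepoint of a single continuous run in which HEK293 cells with CellTox Green were exposed to compound for up to 40 h at 37 C, dye fluorescence rising with cell death.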
The nature of experiment [3]: qHTS RealTime-Glo MT Cell Viability Assay in HepG2 cells - 8 hour (AID 1224873). Also: nearly all actives have a fitted effect of over 55% in size. An outline of the steps: as §1
A general note: In qHTS, concentration-response curves come from the screen itself.

Experiment [4] is described as follows: qHTS RealTime-Glo MT Cell Viability Assay in HEK293 cells - 40 hour (AID 1224874). Also: nearly all actives have a fitted effect of over 50% in size. Also: potency is read from the fitted curve at half-maximal effect. Conditions: RealTime-Glo luminescence; max response: stronger effect = lower value. Put shortly:
(§3)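 qHTS format; HEK293 cells with NanoLuc/prosubstrate reagent, 37 C/5% CO2 for 5 h pre-dosing; compounds 23 nL in DMSO; luminescence at each time point reflects viable cells.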

Experiment [5] in a line: A CellTox Green Cytotoxicity Assay to monitor cytotoxicity in HEK293 cells - 24 hour (AID 1224875). Also: series mostly up to about 77 µM; nearly all actives have a fitted effect of over 45% in size. Put shortly:
as §2

A short description of experiment [6]: A CellTox Green Cytotoxicity Assay to monitor cytotoxicity in HepG2 cells - 16 hour (AID 1224876). Also: nearly all actives have a fitted effect of over 45% in size. Also: potency is read from the fitted curve at half-maximal effect. Put shortly:
(§4)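 Continuous culture of HepG2 cells with a membrane-impermeant DNA dye; rising fluorescence marks dead cells. Compound exposure lasted up to 40 h at 37 C, with reads every 8 h from 0 h.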

Experiment [7] in a line: qHTS RealTime-Glo MT Cell Viability Assay in HepG2 cells - 32 hour (AID 1224877). Also: nearly all actives have a fitted effect of over 55% in size. An outline of the steps:
(§5)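 Luminescence read-out: viable HepG2 cells reduce a prosubstrate to a NanoLuc substrate, giving a signal proportional to live cell number. Reads taken at 0, 8, 16, 24, 32 and 40 h of compound exposure at 37 C.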

Experiment [8] in a line: A CellTox Green Cytotoxicity Assay to monitor cytotoxicity in HepG2 cells - 40 hour (AID 1224879). Also: nearly all actives have a fitted effect of over 40% in size. Also: potency is read from the fitted curve at half-maximal effect. An outline of the steps: as §4
Experiment [9] can be described thus: qHTS RealTime-Glo MT Cell Viability Assay in HEK293 cells - 0 hour (AID 1224880). Also: top concentration of the series differs between compounds; nearly all actives have a fitted effect of over 45% in size. An outline of the steps:
as §3

The nature of experiment [10]: A CellTox Green Cytotoxicity Assay to monitor cytotoxicity in HepG2 cells - 0 hour (AID 1224882). Also: nearly all actives have a fitted effect of over 35% in size. Also: potency is read from the fitted curve at half-maximal effect. An outline of the steps:
as §4

Experiment [11] is described as follows: A CellTox Green Cytotoxicity Assay to monitor cytotoxicity in HepG2 cells - 32 hour (AID 1224883). Also: nearly all actives have a fitted effect of over 50% in size. Also: potency is read from the fitted curve at half-maximal effect. Put shortly: as §4
A short description of experiment [12]: A CellTox Green Cytotoxicity Assay to monitor cytotoxicity in HEK293 cells - 8 hour (AID 1224884). Also: nearly all actives have a fitted effect of over 35% in size. Also: potency is read from the fitted curve at half-maximal effect. An outline of the steps: as §2
Experiment [13] in a line: qHTS RealTime-Glo MT Cell Viability Assay in HEK293 cells - 24 hour (AID 1224886). Also: top concentration of the series differs between compounds; nearly all actives have a fitted effect of over 50% in size. An outline of the steps:
(§6)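 Nonlytic real-time viability readout: viable cells convert prosubstrate to NanoLuc substrate, giving luminescence proportional to live cell number. HEK293, 600 cells/well, compound added after 5 h, continuous culture at 37 C.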

A short description of experiment [14]: qHTS RealTime-Glo MT Cell Viability Assay in HEK293 cells - 8 hour (AID 1224887). Also: nearly all actives have a fitted effect of over 50% in size. Also: potency is read from the fitted curve at half-maximal effect. An outline of the steps: as §3
Experiment [15] is described as follows: A CellTox Green Cytotoxicity Assay to monitor cytotoxicity in HEK293 cells - 16 hour (AID 1224888). Also: nearly all actives have a fitted effect of over 35% in size. Also: potency is read from the fitted curve at half-maximal effect. Put shortly: as §2
Experiment [16] can be described thus: qHTS RealTime-Glo MT Cell Viability Assay in HepG2 cells - 0 hour (AID 1224889). Also: nearly all actives have a fitted effect of over 50% in size. An outline of the steps:
as §5

Experiment [17] in a line: qHTS RealTime-Glo MT Cell Viability Assay in HEK293 cells - 16 hour (AID 1224872). An outline of the steps:
as §6

Experiment [18] is described as follows: A CellTox Green Cytotoxicity Assay to monitor cytotoxicity in HepG2 cells - 24 hour (AID 1224878). Also: nearly all actives have a fitted effect of over 45% in size. Also: potency is read from the fitted curve at half-maximal effect. Put shortly: as §4
A short description of experiment [19]: qHTS RealTime-Glo MT Cell Viability Assay in HepG2 cells - 16 hour (AID 1224885). Also: nearly all actives have a fitted effect of over 50% in size. Put shortly:
as §5

Experiment [20] can be described thus: A CellTox Green Cytotoxicity Assay to monitor cytotoxicity in HEK293 cells - 32 hour (AID 1224881). Also: nearly all actives have a fitted effect of over 40% in size. Also: potency is read from the fitted curve at half-maximal effect. Put shortly: as §2
% is scaled to controls: 0 for no effect and ±100 for the full control effect.

For `N[C@H]1CN(c2c(F)cc3c(=O)c(C(=O)O)cn(C4C[C@H]4F)c3c2Cl)CC12CC2` (some centres not stated), the Potency result in [1], in experiment [2], in [3], in experiment [5], in [6] and in [7] was “inactive” in each case. The Potency entry in [8], in [9], in experiment [10], in experiment [11], in experiment [12] and in experiment [13] was “inactive” in each case. The Potency entry in experiment [14], in [15] and in experiment [16] was “inactive” each time. Also, the max response in experiment [4] is 11.4% (inactive).

Turning to `O=C1CC2CC1C1CCCC21` (configuration not stated), the Potency result in experiment [1], in [17], in experiment [3], in experiment [6], in experiment [7] and in experiment [8] was “inactive” throughout. The Potency result in experiment [9], in experiment [10], in experiment [11], in experiment [13], in experiment [14] and in [16] was “inactive” throughout. The max response in [4] was -4.86% (inactive).

In the case of `CO[C@]12C[C@@H](COC(=O)c3cncc(Br)c3)CN(C)[C@@H]1Cc1cn(C)c3cccc2c13`, the Potency entry in experiment [1], in [2], in [5], in [7], in experiment [9] and in experiment [12] was “inactive” each time. Also, the Potency result in experiment [19] and in [13] was “inactive” throughout. In addition, in [4], the max response is -5.48% (inactive). In addition, the Potency was 23.9 µM (active) in [6]; 23.9 µM (active) in experiment [18]; 23.9 µM (active) in experiment [8]; 23.9 µM (active) in experiment [11]; 21.3 µM (active) in [14].

`CN1CCCC1`: the Potency entry in experiment [1], in experiment [2], in [3], in experiment [6], in [7] and in [18] was “inactive” throughout. The Potency result in [8], in experiment [9], in experiment [20], in experiment [10], in experiment [11] and in experiment [13] was “inactive” throughout. The Potency result in experiment [15] and in [16] was “inactive” throughout. The max response in experiment [4] is 1.57% (inactive).

Take `CCCN(CCC)CCc1cccc2c1CC(=O)N2`: the Potency result in [1], in experiment [2], in [3], in [5], in experiment [6] and in experiment [7] was “inactive” each time. For the same molecule, the Potency entry in [18], in experiment [8], in [9], in [20], in [10] and in experiment [11] was “inactive” throughout. The Potency result in experiment [12], in [13], in experiment [14], in experiment [15] and in experiment [16] was “inactive” in each case.

`CC1(C)C(O)C(C)(C)C1O` (configuration not stated): the Potency entry in experiment [1], in experiment [2], in [5], in experiment [6], in experiment [7] and in [18] was “inactive” each time. The Potency entry in experiment [8], in experiment [9], in [20], in experiment [10], in experiment [11] and in experiment [12] was “inactive” in each case. The Potency result in experiment [19], in [13], in experiment [14], in experiment [15] and in experiment [16] was “inactive” each time.

Turning to `Oc1ccc(C2CNCCc3c2cc(O)c(O)c3Cl)cc1` (configuration not stated), the Potency entry in experiment [1], in experiment [2], in experiment [3], in experiment [5], in experiment [6] and in experiment [7] was “inactive” in each case. Besides, the Potency result in [18], in experiment [8], in experiment [9], in experiment [20], in experiment [10] and in experiment [11] was “inactive” in each case. The Potency entry in [12], in experiment [19], in experiment [13], in experiment [14], in experiment [15] and in experiment [16] was “inactive” each time.

As for `Cc1cccc(C)c1NC(=O)C(C)N` (configuration not stated), the Potency entry in experiment [1], in experiment [3], in experiment [7], in experiment [9], in experiment [13] and in experiment [14] was “inactive” throughout. The Potency entry in experiment [16] is “inactive”. Besides, the Potency in [2] is 19 µM (active); in experiment [6] it was 21.3 µM (active); in [18], 21.3 µM (active); in [8], 23.9 µM (active); in experiment [20] it was 19 µM (active); in [10], 21.3 µM (active). For the same molecule, the Potency in experiment [11] is 21.3 µM (active); in [12], 19 µM (active); in experiment [15], 19 µM (active). Also, in [4], the max response is 4.07% (inactive).

On to `Nc1nc2c(ncn2COC(CO)CO)c(=O)[nH]1`, for which the Potency result in experiment [2], in experiment [6], in experiment [18], in experiment [8], in experiment [20] and in experiment [10] was “inactive” throughout. Besides, the Potency result in [11], in experiment [12] and in experiment [15] was “inactive” throughout.

Turning to `O=c1cc(-c2ccccc2)oc2ccccc12`, the Potency entry in experiment [1], in [3], in experiment [5], in [6], in experiment [7] and in experiment [18] was “inactive” in each case. The Potency result in [9], in [10], in experiment [12], in experiment [19], in experiment [15] and in experiment [16] was “inactive” in each case. In addition, the Potency was 11 µM (active) and 14.8 µM (active) in [4]; “inactive and 43.6 µM (active)” in [8]; “inactive and 48.7 µM (active)” in [11]; 17.4 µM (active) and 17.3 µM (active) in experiment [14].
